CYP2C9 act: human CYP2C9 activators, primary screen, biochemical, luminescence | recombinant CYP2C9, luciferin-H conversion; stronger effect = higher value; factor 1 = untreated enzyme, 0 = blocked | Cytochrome P450 2C9 (Homo sapiens), P11712 | 96,000 compounds, 1.4% hits | activation factor at 5 µM;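 active means activation factor of 2 or more for CYP2C9 at a 5 µM dose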;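 further: 0 = sulfaphenazole-blocked wells and 1 = vehicle-only wells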
Target sequence (P11712 whole entry, looked up): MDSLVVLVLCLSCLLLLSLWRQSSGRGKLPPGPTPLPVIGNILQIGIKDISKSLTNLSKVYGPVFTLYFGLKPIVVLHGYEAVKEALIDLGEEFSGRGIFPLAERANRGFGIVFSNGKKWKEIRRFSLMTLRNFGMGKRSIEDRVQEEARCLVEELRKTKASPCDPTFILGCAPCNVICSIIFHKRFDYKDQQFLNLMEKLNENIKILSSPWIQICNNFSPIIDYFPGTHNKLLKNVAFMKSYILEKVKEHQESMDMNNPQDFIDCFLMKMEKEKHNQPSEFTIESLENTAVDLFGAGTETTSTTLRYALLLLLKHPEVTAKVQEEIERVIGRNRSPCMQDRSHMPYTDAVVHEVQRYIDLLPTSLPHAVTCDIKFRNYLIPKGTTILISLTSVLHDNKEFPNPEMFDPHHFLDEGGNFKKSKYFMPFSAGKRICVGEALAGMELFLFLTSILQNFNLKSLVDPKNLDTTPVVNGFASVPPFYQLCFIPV
CYP2C19 inh: blockers of cytochrome P450 2C19 activity – biochemical, luminescence, ADME assay, primary screen; CYP2C19 Supersomes, luciferin-H EGE luminescence, 30 min; 96,000 compounds, 21% hits; AID 778, 2007; inhibition, % at 5 µM; P33261;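 active means CYP2C19 inhibition above a set limit at 5 µM in the primary screen, cut at about 50% in these data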;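 further: plate controls were negative control wells for no effect and 2.5 mM tranylcypromine positive control for full effect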
CYP2C19 act: human CYP2C19 activators, primary screen, biochemical, luminescence; Cytochrome P450 2C19 (Homo sapiens), P33261; recombinant CYP2C19, luciferin-H EGE luminescence; stronger effect = higher value; 0 = fully inhibited enzyme, 1 = untreated enzyme; activation factor at 5 µM; 96,000 tested, under 10 active; AID 1025, 2008;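 active means activation factor of at least 2 at 5 µM in the primary screen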;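 further: 0 = wells with 2.5 mM tranylcypromine and 1 = vehicle-only wells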
Cav3 T inh: Cav3.2 calcium influx blockers – cell-based, Fluo-4 calcium fluorescence, FDSS, MLSMR library, primary screen; AID 449739, 2010; 100,000 compounds, 4% hits; B-score at 10 µM; Cav3.2-expressing cells; stronger effect = lower value;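 active means single-dose well whose peak fluorescence ratio is a statistical outlier from its plate by either plate-standardised score or position-corrected B-score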
CYP2C9 inh: blockers of cytochrome P450 2C9 activity – biochemical, luminescence, ADME assay, primary screen; AID 777, 2007; inhibition, % at 5 µM; 96,000 compounds, 20% hits; P11712; CYP2C9 Supersomes, luciferin-H conversion;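 active means blocking of liver enzyme CYP2C9 beyond about 50% at 5 µM, limit read from the data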
* = called active by the depositor. Sampled rows, rich in hits. Any-hit rate of the full collection: about 27%.

`O=C(Nc1ccc(Cl)cn1)c1ccc(-c2ccc(Cl)c(Cl)c2)o1` gave Cav3 T inh -0.00767.
Cc1onc(-c2c(F)cccc2Cl)c1C(=O)Nc1cccc2nsnc12 was read as CYP2C9 act 0.5, CYP2C19 inh 23.8, CYP2C19 act 0.8, Cav3 T inh 0.111 and CYP2C9 inh 54.4*.
COc1ccc(C2CC(=O)C=C(NCCC(C)C)C2)cc1 (centres undefined) was read as Cav3 T inh 0.0722.
`CCOC(=O)Cc1csc(NC(=S)NC(=O)c2ccccc2C)n1` gave CYP2C9 act 0.5, CYP2C19 inh 5.3, CYP2C19 act 0.9, Cav3 T inh -1.37 and CYP2C9 inh 49.2.
`c1ccc(-c2nnc3sc(CN4CCc5ccccc54)cn23)cc1` gave Cav3 T inh -1.94.
For Cc1nc(SCC(=O)NC2CCCC2)[nH]c(=O)c1Cc1ccccc1 the results were CYP2C9 act 0.5, CYP2C19 inh 15.6, CYP2C19 act 0.8 and CYP2C9 inh 45.5.
`COc1ccc(Cl)cc1Nc1nc(N2CCCC2)nc(N2CCCC2)n1` gave CYP2C9 act 1, CYP2C19 inh -11.7, CYP2C19 act 1.1 and CYP2C9 inh 1.2.
O=S(=O)(NCc1ccco1)c1ccccc1Br was read as Cav3 T inh -0.448.
For CCOc1ncccc1C(=O)OCc1nnc(-c2ccccc2)o1 the results were CYP2C9 act 0.7, CYP2C19 inh 84.0*, CYP2C19 act 0.2, Cav3 T inh -1.2 and CYP2C9 inh 28.2.
`CN(C)c1ccc(NC(=O)CCCc2ccccc2)cc1` gave CYP2C9 act 0.5, CYP2C19 inh 100.0*, CYP2C19 act 0 and CYP2C9 inh 48.7.
O=C(COC(=O)[C@H](Cc1ccccc1)NC(=O)c1ccco1)NCc1ccccc1 was read as CYP2C9 act 0.1, CYP2C19 inh 70.9*, CYP2C19 act 0.3, Cav3 T inh 0.055 and CYP2C9 inh 90.6*.
Screening OCCN1CCN(c2ncnc3c2sc2nc(N4CCOCC4)c4c(c23)CCC4)CC1 returned CYP2C9 act 0.2, CYP2C19 inh 83.9*, CYP2C19 act 0.2, Cav3 T inh 0.258 and CYP2C9 inh 78.6*.
For C=CCN1C(=O)C(Cc2ccc(C)cc2)S/C1=N/N=C/c1ccco1 (centres undefined) the results were CYP2C9 act 0.7, CYP2C19 inh 4.8, CYP2C19 act 1, Cav3 T inh 0.275 and CYP2C9 inh 25.2.
For CCN(CC)S(=O)(=O)c1cc(Br)c(C)cc1OC the results were CYP2C9 act 2*, CYP2C19 inh 41.3, CYP2C19 act 0.6 and CYP2C9 inh -104.3.
`COc1ccc2cc(CN(CCCN3CCOCC3)Cc3nnnn3C3CCCC3)c(=O)[nH]c2c1` gave CYP2C9 act 1, CYP2C19 inh 31.8, CYP2C19 act 0.7, Cav3 T inh 1.4 and CYP2C9 inh 4.6.
CCC(C)c1ccc2oc(-c3ccc(NC(=O)Cn4cnc5c(=O)n(C)c(=O)n(C)c54)cc3)nc2c1 (centres undefined) was read as CYP2C9 act 0.5, CYP2C19 inh 11.8, CYP2C19 act 0.9, Cav3 T inh -0.763 and CYP2C9 inh 48.2.
`CCCCn1c(=O)nc2n(-c3ccccc3)c3ccccc3cc-2c1=O` gave CYP2C9 act 0.9, CYP2C19 inh 14.8, CYP2C19 act 0.9, Cav3 T inh -0.0271 and CYP2C9 inh 5.0.
`O=C(CN1C(=O)C2CC=C(Cl)CC2C1=O)NCc1ccccc1` (centres undefined) gave CYP2C9 act 0.9, CYP2C19 inh 6.0, CYP2C19 act 0.9 and CYP2C9 inh 14.8.
CCN(c1ccc(NC(=O)CN2C(=O)NC3(CCOc4ccccc43)C2=O)cc1)C(C)C (centres undefined) was read as CYP2C9 act 0.4, CYP2C19 inh 26.9, CYP2C19 act 0.7, Cav3 T inh -2.26 and CYP2C9 inh 59.3*.
`COc1cccc(-c2csc(N3CCN(C(=S)Nc4ccccc4Cl)CC3)n2)c1` gave CYP2C9 act 0.4, CYP2C19 inh 72.6*, CYP2C19 act 0.3, Cav3 T inh -4.05* and CYP2C9 inh 63.6*.
